This is a sample that favours compounds with a hit; in the whole collection about 8.8% have one here.
HT1080 IDH1KD tx – HT-1080 IDH1 knockdown cell toxicity (counter line). HT-1080 IDH1 knockdown viability, ATP luminescence, 48 h. Potency, µM (series often up to 46.1 µM), without a hit: top-dose activity, negative = toxicity, most hits filed as cytotoxic. 360,000 tested, 2% active. AID 686971;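 note: potency is the fitted concentration of half-maximal effect; 0% = DMSO wells and -100% = cell-free medium wells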
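IDH1KD HT-1080 cells, 750/well, RPMI + 5% FBS; compound pinned after 2 h settling; 48 h, 37 °C; CellTiter-Glo luminescence; % activity normalised to DMSO and no-cell wells; curves fitted, classed by r2 and efficacy.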
HT1080NT lethal – kills 2HG-producing HT-1080-NT fibrosarcoma cells; AID 686970; HT-1080-NT fibrosarcoma viability, CellTiter-Glo ATP luminescence, 48 h; 360,000 tested, 1.6% active; Potency, µM (doses to about 46.1 µM), for inactives: at the top dose activity, negative = less viability, hits mostly cytotoxic;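 note: NT is the 2HG producing partner of a matched IDH1 knockdown line; potency is the fitted concentration of half-maximal effect; 0% = DMSO-treated cells and -100% = media-only wells without cells; nearly all actives have a fitted effect of over 55% in size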
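A 48-hour cytotoxicity screen used HT-1080-NT cells plated 2 hours before compound delivery. ATP-based CellTiter-Glo luminescence measured viability, normalized to DMSO and no-cell controls.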
KB-3-1 cytotox – KB-3-1 parental cell cytotoxicity | 400,000 tested, 1.4% active | Potency, µM (series often up to 46.1 µM), most hits filed as cytotoxic | KB-3-1 viability, CellTiter-Glo ATP luminescence, 72 h; note: potency is the fitted concentration of half-maximal effect; nearly all actives have a fitted effect of over 60% in size
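Luminescent ATP read-out (CellTiter-Glo) measures survival of drug-naive KB-3-1 cells after 72 h compound exposure at 37 °C. Titration series was screened from lowest to highest concentration, with DMSO vehicle plates as background controls.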
KB-V1 cytotox – kills drug-selected multidrug resistant KB-V1 cells; 400,000 tested, 3.4% active; KB-V1 MDR cells viability, CellTiter-Glo, 72 h; Potency, µM (doses to about 46.1 µM), actives largely listed as cytotoxic; note: potency is the fitted concentration of half-maximal effect; nearly all actives have a fitted effect of over 60% in size
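KB-V1, DMEM (no phenol red) + 10% FBS; cpd pin-transferred, titration series; 72 h, 37 degrees C; CellTiter-Glo, luminescence. Data normalized, curve-fit.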
IL-1B inflam inh – inhibitors of inflammasome signaling (IL-1 beta secretion) | 360,000 tested, 4.7% active | activity change, % at 57.5 µM | THP-1 LPS/ATP IL-1B secretion, AlphaLISA, 16 h; active compounds read low | AID 743279; in the data active = activity change below about -50%; inconclusive = mostly about -30% to -49%
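THP-1 cells pretreated 1 hr with compounds (up to 57.5 uM final), then stimulated with LPS (250 ng/mL final) plus ATP (1.25 mM final); secreted IL-1B measured by AlphaLISA after 16 hr, decreased signal indicating inhibition.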
Active calls of the source: *; i = inactive; ? = inconclusive; . = not tested or not shown. Unless noted, calls come from the whole dose curve; as a rule, active = well fitted curve in the direction sought with a large enough effect; inconclusive = small, poorly fitted or top-dose-only effect, or another doubt; inactive = no such curve, though single readings can be large; an effect the other way counts as inactive or inconclusive. Unless noted, % is set by controls: 0 for no effect and ±100 for the full control effect.

SMILES	HT1080 IDH1KD tx	HT1080NT lethal	KB-3-1 cytotox	KB-V1 cytotox	IL-1B inflam inh
COc1ccc(-n2c(-c3ccc(Br)cc3)c[n+]3c2SC(C)C3)cc1 (stereo not drawn)	?	?	5.8µM*	i	-97*
N#Cc1ccccc1Oc1ccc(S(=O)(=O)N2CCCCC2)cn1	-2%	-3%	i	?	12
Cn1c(CN2CCN(c3ccc(Cl)cc3)CC2)nc2ccccc21	?	?	i	18µM*	-7
CN1CCN(/N=C/c2ccc(N(c3ccccc3)c3ccccc3)cc2)CC1	-5%	-13%	i	i	-51*
O=C(COC(=O)c1ccc(Cl)c(Cl)c1)Nc1cccnc1Cl	18%	?	i	i	4
O=c1cc(N/N=C/c2ccccc2)[nH]c(=O)[nH]1	7.3µM*	3.7µM*	?	i	-99*
COc1ccc(C(=O)/C=C/c2ccc(N(C)C)cc2)c(OC)c1	?	?	?	?	-100*
CCCC1(CCC)NC(=O)N(CC(=O)N2CCc3ccccc32)C1=O	-4%	0%	i	16µM*	-3
COCCNC(=S)NC(=O)CC12CC3CC(CC(C3)C1)C2	-14%	-12%	i	16µM*	2
COc1cccc(O)c1CN1CCC(n2nccc2NC(=O)c2ccc3c(c2)OCO3)CC1	-12%	-1%	i	?	-1
Cc1ccc(-c2csc3ncnc(Sc4nnc(CN5CCCCCC5=O)o4)c23)cc1	-11%	0%	12µM*	i	-98*
COc1cccc(-c2nc(-c3cccc(C)c3)nc3cc(Cl)ccc23)c1	5%	20%	i	i	61
COc1cc(-c2nc(S(=O)(=O)c3ccc(C)cc3)c(N3CCOCC3)o2)cc(OC)c1OC	-14%	3%	i	?	5
COc1ccc(NC(=O)c2cccc(S(=O)(=O)NCc3ccco3)c2)c(OC)c1	-8%	0%	i	i	-3
NC(=O)CC(NC(=O)c1ccc(Br)cc1)c1ccc(NC2CCCCCCC2)c([N+](=O)[O-])c1 (stereo not drawn)	?	?	i	i	?
COc1ccc(C(=O)COC(=O)c2ccc3c(c2)OCO3)c(OC)c1	-4%	10%	.	.	-24
Fc1ccc(/C=N/NC(=S)Nc2ccc(Cl)cc2Cl)cc1	?	?	5.2µM*	?	29
COc1ccc(CCNC(=O)c2c(N)no[n+]2[O-])cc1OC	5%	-1%	i	?	-18
CC1=C(C(=O)N(C(C)C)C(C)C)CC(CC(=O)NC2CCCC2)C(=O)N1Cc1ccc(C(C)(C)C)cc1 (stereo not drawn)	?	?	i	i	-68*
Cc1cccc(C)c1N=C1NN=C(c2ccccc2F)CS1	-9%	-4%	?	18µM*	0
CCC(C)Sc1ccc(-c2nc3ccc(C)cn3c2NC2CCCCC2)cc1 (stereo not drawn)	.	.	i	?	21
C[C@@H]1CCCCO[C@@H](CN(C)Cc2ccc(C(F)(F)F)cc2)[C@@H](C)CN([C@H](C)CO)C(=O)c2cc(N(C)C)ccc2O1	-29%	-28%	?	i	-53*
CC1CN(C(=O)N2c3ccccc3Sc3ccccc32)CC(C)O1 (stereo not drawn)	-27%	-19%	i	i	-1
c1ccc2c(c1)oc1c(Nc3ccc(CN4CCOCC4)cc3)ncnc12	?	?	?	18µM*	?
COc1cc(NC(=O)c2cccc(C)c2)c(OC)cc1NC(=O)CN1CCCCC1	-11%	-1%	i	i	-62*
SMILES	HT1080 IDH1KD tx	HT1080NT lethal	KB-3-1 cytotox	KB-V1 cytotox	IL-1B inflam inh
O=C(NC(c1ccccc1)c1cnccn1)C1CCN(CCOc2ccc(Cl)cc2Cl)CC1 (stereo not drawn)	?	16µM*	i	i	?
CCn1c(/C=C/c2ccccc2)nc2ccccc2c1=O	-13%	-4%	?	?	-23
S=C(NCc1ccco1)NC1CCCc2ccccc21 (stereo not drawn)	-13%	-17%	i	?	-4
CC(C)CC1NC(=O)c2cc3ccccc3cc2-n2c1nc1ccc(F)cc1c2=O (stereo not drawn)	-2%	-8%	i	i	24
COc1ccc2c(C)cc(SCC(=O)NC3CCCC3)nc2c1	-1%	-1%	i	i	6
c1cc2c(cc1C1=NNC(=NC3CC3)SC1)OCCO2	12µM*	16µM*	?	8.2µM*	-22
COc1ccc(OCC(=O)N/N=C(\C)CC(=O)Nc2cccc([N+](=O)[O-])c2)cc1	4%	-5%	i	i	-14
O=C(NCc1ccc(Cl)cc1)C1CCC(CNS(=O)(=O)c2ccccc2)CC1 (stereo not drawn)	0%	-25%	?	i	-4
O=C(Nc1c(F)cccc1F)c1cnc(N2CCN(c3ccccn3)CC2)c2ccccc12	-15%	-18%	?	10µM*	?
COc1ccc(S(=O)(=O)Nc2ccccc2N2CCOCC2)cc1OC	-1%	-5%	i	23µM*	14
C/C(=N\NC(=O)C(c1ccccc1)c1ccccc1)c1ccccn1	5.8µM*	9.2µM*	13µM*	i	-97*
CC1CCN(CC(=O)N2c3ccccc3CC2C)CC1 (stereo not drawn)	16%	8%	i	i	-8
CCOC(=O)c1cnc2ccc(Cl)cc2c1NCCN(C)C	3%	-1%	i	i	0
CCOCCn1ccc2c(OCC(=O)NCc3ccccc3)cccc2c1=O	16%	3%	i	?	0
COc1ccccc1-[n+]1c(C)cc(/C=C2\Sc3ccccc3N2C)cc1C	0.58µM*	2.6µM*	0.29µM*	9.2µM*	-63*
Cc1ccc(C(=O)NN(C)c2nc3ccccc3nc2C(F)(F)F)cc1	?	?	5.8µM*	?	58
Cn1c(=O)c2c(nc(NCCCN3CCOCC3)n2Cc2ccc(Cl)cc2)n(C)c1=O	-14%	2%	i	i	-25
COc1ccc(Nc2nc(S(=O)(=O)c3ccc(C)cc3)c(Cl)s2)cc1	23µM*	23µM*	?	i	-91*
CCc1nnc2n1N=C(c1ccc(Br)cc1)CS2	6%	3%	i	i	0
COc1ccccc1C(C(=O)c1ccccc1)c1ccc2ccccc2c1 (stereo not drawn)	-15%	-4%	?	i	-71*
CC1CN(c2nc3c(c(=O)n(Cc4ccc(Cl)cc4)c(=O)n3C)n2C)CC(C)O1 (stereo not drawn)	-17%	-5%	?	23µM*	0
COC(=O)[C@]12CCCCC=C1N(Cc1ccc(Cl)cc1Cl)C(=O)[C@H](CC(=O)NCCCCc1ccccc1)C2	?	?	?	?	-51*
Cc1cccc(NC(=S)N2CCC(NC(=O)c3cccc(F)c3)CC2)c1	16%	17%	i	i	-6
O=S(=O)(c1cccc(-c2nc3ccccc3s2)c1)N1CCCC1	?	-9%	?	15µM*	-15
CN(C)c1nc(NC(C)(C)C)nc(SCC(=O)Nc2ccccc2)n1	-10%	-21%	i	8.2µM*	-104*
O=S(Cc1ccc(Br)cc1)Cc1nnc(SCc2c(Cl)cccc2Cl)n1-c1ccccc1 (stereo not drawn)	-10%	-1%	i	0.82µM*	-28
CCOC(=O)c1cccc(-n2c(C)cc(C=O)c2C)c1	-9%	-2%	i	?	16
